Most compounds without a hit are left out; they make up all but 1.8% or so of the library.
PfHsp40 yeast: compounds rescuing yeast from Plasmodium falciparum HSP40 toxicity; S. cerevisiae expressing PfHsp40, growth rescue, ATP luminescence; growth rescue, % at 12.5 µM; 0.68% of 340,000 active; AID 504582; in the data active = growth rescue above about 28%, passing the limit was not always enough;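 also: yeast W303a lacking pdr1 and pdr3 grown in galactose medium; growth measured after three days at 30 °C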
ugtP null kill: compounds lethal to S. aureus RN4220 ugtP deletion mutant; OD600 growth, 16 h; growth inhibition, % (test concentration not listed); 0.54% of 330,000 active; in the data active = growth inhibition above about 68%;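 also: plate controls were untreated wells for no effect and antibiotic for full effect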
DUSP3 inh: blocks human VHR1 dual specificity phosphatase. P51452. recombinant VHR phosphatase, pNPP absorbance. inhibition, % at 13.3 µM. 0.52% of 290,000 active. AID 1654; in the data active = inhibition above about 50%
Target sequence (P51452 whole entry, looked up): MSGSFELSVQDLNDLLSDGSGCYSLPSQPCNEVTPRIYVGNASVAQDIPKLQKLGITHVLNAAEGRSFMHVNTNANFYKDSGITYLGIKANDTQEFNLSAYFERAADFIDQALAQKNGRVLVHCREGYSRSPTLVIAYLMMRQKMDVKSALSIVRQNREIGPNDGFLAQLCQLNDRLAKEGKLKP
PrPC surface inh: cell surface PrPC inhibition, primary TR-FRET screen. TR-FRET read-out. P04156. 0.43% of 370,000 active. inhibition, % at 13.8 µM. AID 720596; in the data active = inhibition above about 24%; also: 0% = median of the test wells and 100% = reference compound wells
Sa RN4220 lethal: kills Staphylococcus aureus RN4220. S. aureus RN4220 growth, OD600, 16 h. 0.33% of 330,000 active. AID 1259311. inhibition, % (no concentration beside the values); in the data active = inhibition above about 85%;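 also: plate controls were untreated cells for no effect and reference antibiotic for full effect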
Starred values were filed as active, the others as inactive; u = inconclusive; x = no result given; ! = not confirmed by another sample.

SMILES	PfHsp40 yeast	ugtP null kill	DUSP3 inh	PrPC surface inh	Sa RN4220 lethal
O=C(Nc1cccnc1)Nc1ccccc1Cl	0	-3	22	5	5
Cc1cc(C)n(-c2cc(C(=O)O)cc(C(=O)O)c2)n1	0	8	53*	9	8
CCOC(=O)c1oc2ccc(CNC3CCCCC3)c(Cl)c2c1C	2	82*	13	-3	-2
COc1cc(/C=N/NC(=O)CCC(=O)Nc2ccc(C)cc2)ccc1O	1	x	52*	7	x
CC(NC(=O)c1[nH]cnc1C(=O)Nc1ccccc1)C(=O)OC(C)(C)C (centres undefined)	x	4	x	x	1
Cc1ccc(C#N)c(SCCN2CCCCC2)n1	-1	6	52*	-2	2
CCOC(=O)NC1Cc2ccccc2C1Sc1ccccn1 (centres undefined)	54*	9	-10	1	1
Cc1ccc(/C=N/Nc2nncc(-c3ccccc3)n2)o1	-1	x	2	-15	x
CCCCCCn1c(=O)c(C(=O)Nc2ncccc2C)c(O)c2ccccc21	145*	89*	-7	-9	66
COc1ccc(N(C(C)C(=O)NN=Cc2cc(Br)c(C)o2)S(C)(=O)=O)cc1 (centres undefined)	x	5	x	x	8
CCOC(=O)C1C2COc3ccc(C)cc3C2N2C(=O)c3ccc(Cl)cc3NC(=O)[C@@]12C (some centres undefined)	x	-1	x	x	5
C=CCc1c(C)nc(-c2ccccc2)nc1NN=C(C)c1ccccc1	x	24	x	x	0
NC(=O)C1=CC(c2ccccc2)CC(OCc2ccc(CO)cc2)O1 (centres undefined)	x	7	x	x	6
O=C(NCc1ccc2c(c1)OCO2)c1c(Cl)cccc1Cl	1	3	56*	3	4
CNC(=S)NN=Cc1ccc(OCC(=O)Nc2c(C)cc(C)cc2C)c(OC)c1	x	1	x	x	10
COc1ccc(/C=C/C(=O)c2c(O)cc(C)oc2=O)c(OC)c1	0	100*	19	-4	-16
CCCCc1nnc(NC(=O)CSCc2cc(=O)n3cc(C)sc3n2)s1	-1	5	56*	-6	2
COc1ccc(Oc2coc3cc(OC(=O)/C=C/c4ccc(F)cc4)ccc3c2=O)cc1	0	4	5	2	16
Cc1[nH]n(-c2ccccc2)c(=O)c1C=NNc1nncc(-c2ccccc2)n1	x	98*	x	x	96*
CCOc1cc(/C=C2\SC(=S)N(NS(=O)(=O)c3ccc(C)cc3)C2=O)ccc1O	59*	73	x	-23	85*
COc1ccc2oc(=NO)c(C(=O)Nc3ccc(C)cc3)cc2c1	x	-1	x	x	16
CCN(CC)c1ccc(C=NOC(C)C(=O)Nc2ccc(C)cc2)cc1 (centres undefined)	x	6	x	x	2
Cc1cc(C=NO)c(C)n1-c1cccc(Cl)c1	x	7	x	x	0
CN(N=Cc1ccc(Cl)cc1)c1ncc(Cl)cc1C(F)(F)F	x	98*	x	x	-11
Cc1cc(C)c(C)c(S(=O)(=O)NCc2cccnc2)c1C	-2	-5	10	6	6
SMILES	PfHsp40 yeast	ugtP null kill	DUSP3 inh	PrPC surface inh	Sa RN4220 lethal
S=c1nc(COc2ccccc2)[nH]c2ccccc12	0	x	16	14	x
COc1ccccc1NC(=S)NN=C(C)c1ccccn1	180*	x	x	21	x
CCCOc1ccc(C(=O)NC(=S)N2CCN(c3cc4c(cc3F)c(=O)c(C(=O)O)cn4CC)CC2)cc1	0	96*	-4	10	44
CCOC1OC(C(=O)O)=CC(C2CC2)C1CCCO (centres undefined)	x	-1	x	x	1
O=C(NN=C(c1ccccc1)c1ccccn1)c1ccccc1	44*	x	x	3	x
Nc1cc(Cl)nc(NN=Cc2c(O)ccc3ccccc23)n1	x	-1	x	x	9
COc1cc(-c2noc(C)c2C=Cc2ccc(OC(C)=O)cc2)cc(OC)c1OC	x	9	x	x	5
C=CCNC(=O)c1ccc(CSc2nc3ccccc3s2)cc1	0	-5	10	10	7
O=C(Nc1ccc2nc3n(c(=O)c2c1)CCCCC3)c1cc([N+](=O)[O-])ccc1F	1	x	6	-26	x
CC(C)(C)c1ccc(Cn2ccc(-c3ccc4c(c3)OCO4)n2)cc1	3	93*	13	-1	5
O=C(Cc1ccccc1[N+](=O)[O-])Nc1ccc2c(c1)OCO2	0	6	11	0	4
CC(=O)N1CCCc2cc(S(=O)(=O)N3CCCC(C(=O)Nc4cccc(C)c4)C3)ccc21 (centres undefined)	1	3	54*	13	2
CCn1c(C(=O)O)c(CC(=O)Nc2ccc(Br)cc2C)c2ccccc21	-2	3	57*	5	11
Nc1ccc(OCc2ccccc2)cc1[N+](=O)[O-]	0	-17	x	-30	8
CCCCCCCOC(=O)C[N+](C)(C)CCOC1CC2CCC1(C)C2(C)C (centres undefined)	u	100*	0	11	100*
COc1cccc(C=NNC(=O)NC23CC4CC(CC(C4)C2)C3)c1O	x	-2	x	x	3
Cc1cnc(C(=O)OCC(=O)Nc2c(Cl)cc(Cl)cc2Cl)cn1	63*	1	x	3	2
CC(CCc1oc2ccc(Br)cc2c1-c1ccc(C)o1)=NO	x	89*	x	x	-5
CC(=O)NC(c1ccco1)c1cc(F)c2cccnc2c1O (centres undefined)	3	-8	x	1	11
Cc1c(C(=O)N2CCCCC2)c(S(=O)(=O)N(C)Cc2ccccc2)c(C)n1C	0	9	54*	-2	1
Cc1cccc(C(=O)CC(=O)c2cc(Cl)ccc2O)c1	82*	100*	24	x	100*
OCC1OC(OCCc2ccc(O)cc2)C(O)C(O)C1O (centres undefined)	x	-9	x	x	3
Cc1cccc(C(=O)N[C@H](C(=O)Nc2ncc(C)s2)C(C)C)c1	23	8	-22	41*	-1
CCCCCC(O)C=CC1C(O)CC(O)C1CC=CCCCC(=O)OC (centres undefined)	x	-2	x	x	10

Screening results from PubChem BioAssay.
